According to PubChem BioAssay AID463173 (ICCB-Longwood Screening Facility, Harvard Medical School, 2010):
The whole screen tested about 52,000 compounds, of which about 4,300 (8.3%) were called active. Rule as the data show it: active = survival mostly below about 52% (no sharp cut-off); inactive = mostly above about 56%. For the sample, actives were picked, then their nearest neighbours and some compounds at random.

Each molecule was assayed on DeltatarO mutant (assay: growth inhibition of S. aureus wild type versus tarO mutant, primary screen, teichoic acid synthesis inhibitors, RN4220, OD600 (AID 463173)). Conditions: OD600, 18 h, active compounds read low, screened at 18.75 µg/mL (by protocol).
With COc1ccc2oc(=O)c(C(=O)NCCc3c(C)[nH]c4ccc(Br)cc34)cc2c1 the survival was 45% (inactive).
With CCOc1ccc(NC(=O)c2ccc(-c3cccc(Cl)c3C)o2)cc1 the survival was 42% (active).
In the case of COc1cccc(CNc2nc3c(-c4cccc(C)c4)nnn3c3ccccc23)c1, the survival is reported as 96% (inactive).
For CCOc1ccc(-c2nnc(SCC(=O)NCCc3ccc(OC)c(OC)c3)nc2-c2ccc(OCC)cc2)cc1, the survival was 98% (inactive).
With O=C(C1CCN(c2nc3ccccc3[nH]2)CC1)N1CCN(c2ccccc2)CC1 the survival was 89% (inactive).
In the case of COC(=O)c1c(NC(=O)/C=C/c2ccc(OC)cc2)sc2c1CCC2, the survival is reported as 102% (inactive).
In the case of O=C(c1ccccc1Cl)N(Cc1ccco1)Cc1ccco1, the survival is reported as 60% (inactive).
With Cc1ccc(N2CC(c3nc(-c4ccc(Cl)cc4)no3)CC2=O)cc1F (stereo unspecified) the survival was 98% (inactive).
CCCCCC1CC(CC(=O)Nc2nncs2)C(=O)O1 (stereo unspecified) was tested, and the survival was 110% (inactive).
With CCCCCN1C(C(=O)c2ccccc2)=C(NC(C)=O)c2ccccc2S1(=O)=O the survival was 58% (inactive).
CCOC(=O)c1c(C)[nH]c(CCC(=O)NCCCN2CCN(c3ccccc3F)CC2)c1C was tested, and the survival was 83% (inactive).
For Cn1nnnc1SCCCNCc1ccccc1OCc1ccc(Cl)cc1, the survival was 66% (inactive).
In the case of CCCNC(=O)c1ccc2c(c1)ncn2-c1ccc(C)cc1C, the survival is reported as 75% (inactive).
CCOC(=O)c1nc(Nc2ccccc2C)c2ccccc2n1 was tested, and the survival was 49% (inactive).
With Cc1cc2c(=O)c(C(=O)c3ccncc3)cn(CC(=O)Nc3cccc(C)c3C)c2cc1C the survival was 94% (inactive).
O=C(Nc1ccccc1-c1ccccc1)NC1CCN(CC(=O)N2CCOCC2)CC1 was tested, and the survival was 73% (inactive).
In the case of COCC(=O)Nc1c(C(=O)Nc2ccc(C)cc2)oc2ccccc12, the survival is reported as 86% (inactive).
With Cc1ccc(NC(=O)c2c3c(nc4ccccc24)C(=O)N(C2CCCCC2)C3)cc1F the survival was 102% (inactive).
In the case of COc1ccc(-c2cc(C(=O)Oc3ccccc3)c3cc(C)ccc3n2)cc1, the survival is reported as 9% (active).
With Fc1cccc(-c2nnn3c2nc(NC2CCCCC2)c2ccccc23)c1 the survival was 59% (inactive).
For COc1ccc(NC(=O)Cn2c(SCc3cc(C)ccc3C)nc3ccncc32)c(OC)c1OC, the survival was 61% (inactive).
For CC1=C(C(=O)Nc2ccccc2)C(c2cccn2C)n2ncnc2N1 (stereo unspecified), the survival was 95% (inactive).
In the case of CC(C)(C)c1ccc(CSc2n[nH]c(=O)[nH]c2=O)cc1, the survival is reported as 98% (inactive).
For COc1ccc(CNC(=O)c2cccn2-c2nnc(N3CCCCC3)s2)c(OC)c1, the survival was 0% (active).
CCCCN1C(=O)c2[nH]nc(-c3ccccc3O)c2C1c1ccc(C(C)(C)C)cc1 (stereo unspecified) was tested, and the survival was 88% (inactive).
In the case of COc1ccccc1NC(=O)c1cc2c(-c3ccccc3)nn(-c3ccccc3)c2s1, the survival is reported as 89% (inactive).
O=C(NCCc1ccccc1)c1ccc2c(c1)N(Cc1ccccc1Cl)C(=O)c1ccccc1S2 was tested, and the survival was 94% (inactive).
In the case of Cc1cccc(C(=O)Nc2nnc(S(=O)(=O)N(C)Cc3ccccc3)s2)c1, the survival is reported as 23% (active).
For CC(C)CN1CCc2nc(N3CCN(c4ncccn4)CC3)ncc2C1, the survival was 72% (inactive).
In the case of Cc1ccc(-c2nc3ccc(Cl)cn3c2Nc2ccc3c(c2)OCCO3)s1, the survival is reported as 107% (inactive).
In the case of CC(C)(C)OC(=O)N1CCC(c2nnc(SCc3cccc(Cl)c3)o2)CC1, the survival is reported as 1% (active).
With CCOc1ccc(Nc2nc(Nc3ccc(OCC)cc3)nc(N3CCOCC3)n2)cc1 the survival was 44% (active).
For Cc1ccccc1Cn1cc(S(=O)(=O)c2ccc(F)cc2)c(=O)c2cc3c(cc21)OCO3, the survival was 68% (inactive).
For Cc1cc(C)n(CCC(=O)Nc2ccc(Cl)cc2)n1, the survival was 87% (inactive).
O=c1oc2ccccc2c(N2CCN(c3ccc(F)cc3)CC2)c1CN1CCCC1 was tested, and the survival was 100% (inactive).
With CC(=O)Nc1nonc1-c1nnc(SCC(=O)Nc2ccccc2)n1-c1ccccc1 the survival was 39% (active).
CCOc1ccc(-n2c(SCC(=O)Nc3cc(C)ccc3C)nc3c([nH]c4ccccc43)c2=O)cc1 was tested, and the survival was 75% (inactive).
With Cc1oc2ncnc(N3CCOCC3)c2c1C(=O)Nc1ccc(Br)cc1F the survival was 135% (inactive).
For O=C(NC1CCCCC1)NC1CCN(Cc2nnnn2Cc2ccc3c(c2)OCO3)CC1, the survival was 88% (inactive).
In the case of CCOC(=O)c1ccc(N2C(=O)c3n[nH]c(-c4ccco4)c3C2c2cccc(F)c2)cc1 (stereo unspecified), the survival is reported as 12% (active).
With CCc1cccc(C)c1Nc1c(-c2ccc(F)cc2)nc2sccn12 the survival was 35% (inactive).
CC(C)c1ccc2oc(-c3ccc(Cl)c(NC(=O)c4cccs4)c3)nc2c1 was tested, and the survival was 5% (active).
In the case of O=C(CN1CCC(NC(=O)Nc2ccccc2-c2ccccc2)CC1)NCc1ccco1, the survival is reported as 78% (inactive).
In the case of COC(=O)c1cc2sccc2n1CC(=O)Nc1cc(Cl)ccc1OC, the survival is reported as 99% (inactive).
For COc1ccccc1NC(=O)c1cc(S(=O)(=O)N2CCc3ccccc32)ccc1F, the survival was 81% (inactive).
With CCOc1ccc(CCNC(=O)C(CC)n2nc(C)c3c(C)n(-c4ccccc4)nc3c2=O)cc1 (stereo unspecified) the survival was 69% (inactive).
With COc1ccc2oc(=O)c(C(=O)Nc3cccc(C(=O)O)c3)cc2c1 the survival was 50% (active).
In the case of CC(=O)c1ccc(NC(=O)C2CCC(CNS(=O)(=O)c3ccc4c(c3)CCCC(=O)N4)CC2)cc1 (stereo unspecified), the survival is reported as 73% (inactive).
In the case of O=C(Nc1ccc(Cl)cc1F)c1cc(S(=O)(=O)NCc2ccc3c(c2)OCO3)ccc1F, the survival is reported as 77% (inactive).
With CCn1c(=O)cc(OCC(=O)NCc2ccccc2Cl)c2ccccc21 the survival was 40% (active).
In the case of O=C(O)CCCc1nc2ccccc2s1, the survival is reported as 75% (inactive).
For CCn1cc2nc(SCc3cccc(C(F)(F)F)c3)n(Cc3ccc(Cl)cc3)c(=O)c2n1, the survival was 124% (inactive).
CCN(CC)S(=O)(=O)c1cccc(C(=O)Nc2ccccc2C(=O)Nc2ccc(OC)cc2)c1 was tested, and the survival was 78% (inactive).
For CCOC(=O)c1c(C)[nH]c(C)c1S(=O)(=O)N(C)CC(=O)Nc1cccc(Cl)c1C, the survival was 73% (inactive).
In the case of Cc1ccc(C(=O)CCCn2nnc(-c3ccncc3)n2)cc1C, the survival is reported as 100% (inactive).
With CCOc1cc(-c2ccc(OC(=O)c3ccc(C)cc3)c(OC)c2)cc(=O)c2c(C)oc(C)c12 the survival was 99% (inactive).
COc1ccc(NC(=O)c2ccc3c(c2)N(Cc2cccc(Cl)c2)C(=O)c2ccccc2S3=O)cc1Cl (stereo unspecified) was tested, and the survival was 112% (inactive).
CCOC(=O)c1cnc2cc(C(F)(F)F)ccc2c1Nc1cc(C)ccc1OC was tested, and the survival was 71% (inactive).
COc1ccc(CNC(=O)CSCc2cnn(-c3ccccc3)c2-n2cccc2)cc1OC was tested, and the survival was 106% (inactive).
Cc1cc(N2CCC(C)CC2)nc2ccc(NC(=O)Cc3c(F)cccc3Cl)cc12 was tested, and the survival was 56% (inactive).
In the case of Cc1ccc(NC(=O)C2CCN(c3nn4c(=O)cc(C)nc4s3)CC2)cc1, the survival is reported as 104% (inactive).
With CCN(CC)c1ccc2cc(C(=O)Nc3cccc(OC)c3)c(=O)oc2c1 the survival was 75% (inactive).
CCCCN(CC)C(=O)Cn1c(=O)n(-c2ccc(OCC)cc2)c(=O)c2c3c(sc21)CCCC3 was tested, and the survival was 89% (active).
For COC(=O)CC(=O)CSc1nc(C)cc(C(F)(F)F)c1C#N, the survival was 83% (inactive).
With COc1ccc(Nc2ncnc3c2nc2n3CCCC2)cc1Cl the survival was 80% (inactive).
In the case of CCn1nc(C)c2c(-c3ccccc3)cc(=O)n(C(C)C(=O)NCCc3ccc(Cl)cc3)c21 (stereo unspecified), the survival is reported as 87% (inactive).
With Cc1ccc(C)c(NC(=O)Cn2c(=O)n(CCC(=O)NCc3ccc4c(c3)OCO4)c(=O)c3ccccc32)c1 the survival was 104% (inactive).
In the case of COc1ccc(-c2cc(C(F)(F)F)nc(SCC(=O)Nc3ccc(C(C)=O)cc3)n2)cc1, the survival is reported as 59% (inactive).
In the case of COc1ccc(Br)cc1CNC(=O)CCC(=O)N1CCSc2ccccc21, the survival is reported as 41% (active).
With CCN(CC)C(=O)N1c2ccccc2Sc2ccccc21 the survival was 99% (inactive).
In the case of COC(=O)c1cnc(N2CCN(c3ccccc3F)CC2)c2ccccc12, the survival is reported as 86% (inactive).
CCN(c1cccc(C)c1)c1ncnc2c1cnn2-c1cccc(Cl)c1 was tested, and the survival was 70% (inactive).
CCn1ccc2cc(S(=O)(=O)N3CCC(C(=O)NCCc4ccccc4)CC3)ccc21 was tested, and the survival was 102% (inactive).
CCN(C(=O)CCc1nc(-c2ccc(C)cc2)no1)c1cccc(Cl)c1 was tested, and the survival was -5% (active).
CCc1ccc(NC(=O)C2CCN(c3nn4c(=O)cc(C)nc4s3)CC2)cc1 was tested, and the survival was 101% (inactive).
For COc1ccc(CCNC(=O)CCCCn2c(=O)c3ccccc3n(Cc3ccccc3C)c2=O)cc1OC, the survival was 95% (inactive).
In the case of Cc1cc2nc(-c3ccc(OCc4ccc(F)cc4)cc3)cc(C(F)(F)F)n2n1, the survival is reported as 34% (active).
With CCOC(=O)CCN(c1ccccc1)S(=O)(=O)c1ccc2[nH]c(=O)ccc2c1 the survival was 95% (inactive).
With N#CC(C#N)=C(N)/C(C#N)=C/c1cccs1 the survival was 81% (inactive).
Cc1cc(C)c(O)c(N)c1 was tested, and the survival was 39% (active).
With CCC(C)Cn1c(/C=C/c2ccccc2)nc2ccccc21 (stereo unspecified) the survival was -1% (active).
In the case of COc1ccc(-c2nn[nH]n2)cc1, the survival is reported as 105% (inactive).
With COc1cc(C(=O)NCCSc2c(-c3ccccc3)[nH]c3ccccc23)cc(OC)c1OC the survival was 68% (inactive).
With CCOc1cc2sc(N3CCC(C(=O)Nc4ccccc4Cl)CC3)nc2cc1Br the survival was 77% (inactive).
For COc1ccc(CC(=O)NCc2ccc3c(c2)CCN3C(C)=O)cc1, the survival was 96% (inactive).
In the case of CCCCSc1nnc2c(n1)OC(C)N(C(C)=O)c1ccccc1-2 (stereo unspecified), the survival is reported as 154% (inactive).
CCN(CC)c1ccc(C(=O)N2CCC(c3ccncc3)CC2)cc1 was tested, and the survival was 88% (inactive).
In the case of Cc1cn2c(=O)cc(COc3ccc(NC(=O)c4cccc(F)c4)cc3)nc2s1, the survival is reported as 125% (inactive).
For COc1cccc(C(=O)CC2(O)C(=O)N(Cc3ccccc3)c3ccccc32)c1 (stereo unspecified), the survival was 175% (inactive).
In the case of Cc1cc(C)c(NC(=O)c2oc3c(c2C)-c2[nH]ncc2CC3)c(C)c1, the survival is reported as 67% (inactive).
With CCCSCCCNC(=O)C1CCN(c2nc3ccccc3nc2C(F)(F)F)CC1 the survival was 0% (active).
